Screens from PubChem.
LASV entry inh = qHTS for Inhibitors of binding or entry into cells for Lassa Virus | Lassa virus pseudotype entry inhibition, cell reporter | Potency, µM (doses to about 37.9 µM), actives largely listed as inhibitors | 1.2% of 300,000 active; calls by dose curve; tested in HEK293 cells; further: nearly all actives have a fitted effect of over 50% in size
FMDV antiviral = High Throughput Screening for Foot and Mouth Disease Virus Antivirals. FMDV antiviral cell-based qHTS. Potency, µM (top dose mostly 57.9 µM), usual class: inhibitors. 1.2% of 410,000 active. AID 1159524, 2015; calls by dose curve; tested in HEK293T cells; further: read-out not given here; nearly all actives have a fitted effect of over 45% in size
HCMV inh = qHTS Assay for inhibitors of the human cytomegalovirus (HCMV); HFF cells, HCMV-luciferase reporter, 72 h; stronger effect = lower value; 4.5% of 410,000 active; AID 1259415, 2018; activity change, negative = inhibition, % at 57.5 µM; in the data active means activity change below about -60%; inconclusive means no clear call, values can overlap the other calls; inactive means above about -39%
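Two compound doses tested in HFFs infected with HCMV-luciferase, MOI 1 PFU/cell, 72 h at 37C. Lysate luminescence read with OneGlo; data normalized against buffer-only and 10uM Salinomycin inhibitor controls.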
HCV inhibitor = qHTS Assay for Inhibitors of Hepatitis C Virus (HCV); Huh7.5.1 HCVcc-Cre infection, luciferase reporter, 44 h; Potency, µM (highest dose often 41.8 µM), hits mostly inhibitors; 3.4% of 340,000 active; AID 651820, 2012; active means well fitted inhibition curve with a large enough effect; inconclusive means small, poorly fitted or top-dose-only effect, or another doubt; inactive means no such curve, though single readings can be large or run the other way
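Antiviral activity was scored by luciferase reporter output from cells infected with HCVcc-Cre (~0.5 moi) in presence of compound, 44 h infection period, cells seeded 1,000/well 4 h prior.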
Marburg entry inh = qHTS for inhibitors of binding or entry into cells for Marburg Virus. Marburg virus pseudotyped entry inhibition, cell reporter. Potency, µM (series often up to 37.8 µM), usual class: inhibitors. 1.8% of 300,000 active. AID 540276, 2011; calls by dose curve; tested in HEK293 cells
Large screens that a line does not name were inactive. This is a sample that favours compounds with a hit; in the whole collection about 7.9% have one here.

CCC1CN(CCNC(=O)c2cccnc2OC)Cc2cc(OC)ccc2O1 (stereo unspecified)	none (no result: LASV entry inh, HCMV inh, HCV inhibitor, Marburg entry inh)
O=C(N[C@H]1CC[C@H](CCNS(=O)(=O)c2ccc(Cl)cc2)O[C@@H]1CO)c1cccc(F)c1	FMDV antiviral inconclusive, HCMV inh -100.5 (no result: LASV entry inh, HCV inhibitor, Marburg entry inh)
Cc1ccc(-c2nc(S(=O)(=O)c3ccc(C)cc3)c(SCC(=O)Nc3ccc(F)cc3)o2)cc1	LASV entry inh inconclusive (no result: HCV inhibitor)
Cc1ccc(C(=O)Nc2nc3ccccc3[nH]2)cc1	LASV entry inh inconclusive, FMDV antiviral 11.2µM, HCMV inh -84.4, Marburg entry inh 1.41µM
c1ccc(CN2CCOCCOCCOCCOCC2)cc1	none
O=C(C1CCN(Cc2ccccc2)CC1)N1CCN(C/C=C/c2ccccc2)CC1	LASV entry inh inconclusive, FMDV antiviral inconclusive, HCV inhibitor inconclusive, Marburg entry inh 14.1µM
CC(C)CON=C1C[C@@H](O)[C@@H](O)[C@@H]2[C@H]3C(=O)N(c4cccc(Oc5ccccc5)c4)C(=O)[C@@H]3CC[C@H]12	none (no result: LASV entry inh, FMDV antiviral, HCMV inh, HCV inhibitor)
Cc1noc(C)c1COc1ccccc1C(=O)Nc1cccc(S(=O)(=O)N(C)C)c1	none
CC(C)CNC(=O)c1cccc2c1-c1ccccc1C2=O	none
CC(=O)c1ccc(-c2nc3c4ccccc4ccn3c2C(C)=O)o1	LASV entry inh 1.3µM, HCMV inh -65, Marburg entry inh 1µM
O=C(NCCCN1CCOCC1)c1ccc2c(c1)N(Cc1cccc(Cl)c1)C(=O)CS2	HCMV inh inconclusive, Marburg entry inh inconclusive
Cn1c(SCC(=O)N2CCN(c3ccccc3)CC2)nnc1-c1c[nH]c2ccccc12	FMDV antiviral 18µM, HCMV inh -80, HCV inhibitor inconclusive (no result: LASV entry inh, Marburg entry inh)
CCOc1ccc(NC(=S)N(CCc2c(C)[nH]c3ccccc23)Cc2ccco2)cc1	HCV inhibitor inconclusive
O=C(CSc1nc(-c2ccco2)cc(C(F)(F)F)n1)NC1CCCC1	HCMV inh -68.1, HCV inhibitor inconclusive (no result: LASV entry inh, Marburg entry inh)
CCc1nc2ccc(C(=O)N3CCN(CC)CC3)cc2nc1CC	none (no result: LASV entry inh, Marburg entry inh)
COC(=O)c1c(-n2c(C)cc(C=O)c2C)sc2c1CCCC2	HCMV inh -76 (no result: FMDV antiviral)
Cc1noc(C)c1-c1nc(CS(=O)(=O)c2ccc(F)cc2)no1	none (no result: LASV entry inh, Marburg entry inh)
CCOc1ccc(NC(=O)COC(=O)c2cc([N+](=O)[O-])ccc2N2CCOCC2)cc1	HCV inhibitor inconclusive, Marburg entry inh inconclusive
CCOc1cccc2sc(N(CCN(C)C)C(=O)/C=C/c3cccs3)nc12	LASV entry inh inconclusive, FMDV antiviral inconclusive, HCV inhibitor 32µM, Marburg entry inh inconclusive (no result: HCMV inh)
Cc1[nH]c2ccccc2c1/C=C/c1cc[n+](C)cc1	LASV entry inh inconclusive, HCMV inh -69, HCV inhibitor inconclusive
O=C(NCC1CCCO1)c1cccc(Oc2ccc([N+](=O)[O-])cc2)c1 (stereo unspecified)	FMDV antiviral inconclusive, HCMV inh -88, HCV inhibitor inconclusive
CCS(=O)(=O)c1ncc(Cl)c(C(=O)Nc2ccccc2OC)n1	LASV entry inh inconclusive, FMDV antiviral 3.5µM, HCV inhibitor inconclusive
OCC1OC(Oc2c[nH]c3ccccc23)C(O)C(O)C1O (stereo unspecified)	HCMV inh -98 (no result: LASV entry inh, Marburg entry inh)
COC(=O)[C@H]1[C@H](CO)[C@H]2Cn3c(ccc(Br)c3=O)[C@@H]1N2S(=O)(=O)c1cn(C)cn1	none (no result: LASV entry inh, FMDV antiviral, HCV inhibitor, Marburg entry inh)
CC(=O)N1c2ccccc2[C@H](C)[C@H]1C	none (no result: LASV entry inh, Marburg entry inh)
Cc1cc(C)c2nc(NNC(=O)c3ccc(S(=O)(=O)N4CC(C)CC(C)C4)cc3)sc2c1 (stereo unspecified)	LASV entry inh inconclusive, HCMV inh -98.0, HCV inhibitor 7.08µM, Marburg entry inh 14.6µM
COc1ccc(Cn2c(=O)[nH]c3cc(C(=O)N4CCN(c5ccccc5OC)CC4)ccc3c2=O)cc1	LASV entry inh inconclusive, FMDV antiviral 18µM, HCV inhibitor 10µM, Marburg entry inh inconclusive (no result: HCMV inh)
COc1cc(C2c3c(-c4ccccc4O)n[nH]c3C(=O)N2CCO)ccc1OCC(C)C (stereo unspecified)	LASV entry inh inconclusive, Marburg entry inh inconclusive (no result: HCV inhibitor)
Cc1ccc(-c2nc(=S)c3c(n2Cc2ccco2)CC(C)(C)OC3)cc1	FMDV antiviral inconclusive, Marburg entry inh 13µM (no result: HCMV inh)
CCOc1ccc(C(=O)NCC(=O)N2CCC3CCCCC3C2)cc1OCC (stereo unspecified)	none (no result: LASV entry inh)
S=c1[nH]nc(Cc2ccc(Br)cc2)n1/N=C/c1ccc(Cl)cc1	LASV entry inh inconclusive, HCMV inh -67, Marburg entry inh inconclusive
CCOC(=O)C1CCCN(S(=O)(=O)CCNC(=O)c2cccc(OC)c2)C1 (stereo unspecified)	LASV entry inh inconclusive, HCV inhibitor inconclusive, Marburg entry inh inconclusive
CCOC(=O)c1[nH]c2ccccc2c1NC(=O)c1ccccc1F	Marburg entry inh inconclusive (no result: HCV inhibitor)
COc1ccc(/C=C2\SC(=S)N(CCCC(=O)N3CCN(C)CC3)C2=O)cc1	LASV entry inh inconclusive, HCMV inh -77.3, Marburg entry inh inconclusive
Cc1c(CCC(=O)O)c(=O)oc2cc3occ(-c4ccc(F)cc4)c3cc12	Marburg entry inh inconclusive
Cc1ccc(S(=O)(=O)C(c2ccccc2)c2c(C)noc2C)cc1 (stereo unspecified)	HCMV inh -72, Marburg entry inh 0.63µM
CCOC(=O)c1c(-c2ccc(C)cc2)cn2ccccc12	HCV inhibitor 10µM
O=C(c1cccc(Br)c1)c1nc2ccccc2[nH]c1=O	none (no result: LASV entry inh, HCV inhibitor, Marburg entry inh)
Cc1ccc(-c2nc(CS(=O)(=O)CC(=O)NCCCN(Cc3ccccc3)C(C)C)c(C)o2)cc1	HCV inhibitor 10µM (no result: LASV entry inh, Marburg entry inh)
COc1ccc2c(c1)C(c1cccs1)=NNC(c1ccncc1)=N2	HCV inhibitor 11µM (no result: LASV entry inh, Marburg entry inh)
O=C(N/N=C/c1ccc([N+](=O)[O-])o1)c1cc2ccccc2o1	HCMV inh inconclusive, HCV inhibitor inconclusive (no result: LASV entry inh, Marburg entry inh)
COc1ccc(/C(N)=N/OC(=O)Cc2ccc(OC)c(OC)c2)cc1	HCMV inh -90, HCV inhibitor inconclusive, Marburg entry inh inconclusive (no result: FMDV antiviral)
COc1ccc(CCN2C(=O)CSC2c2ccc(OC)c(OC)c2)cc1OC (stereo unspecified)	none (no result: LASV entry inh, Marburg entry inh)
COCCNCCCOc1ccc(Br)cc1Cl	LASV entry inh inconclusive, HCV inhibitor 10µM, Marburg entry inh inconclusive
O=C(Nc1ccc(N2CCN(C(=O)c3ccco3)CC2)cc1)c1cc(Br)ccc1Cl	LASV entry inh inconclusive, FMDV antiviral inconclusive, HCV inhibitor inconclusive, Marburg entry inh 10µM
O=C(c1ccc(Br)cc1)N(Cc1nc2ccccc2c(=O)[nH]1)C1CCCC1	LASV entry inh inconclusive, HCMV inh -62.4, HCV inhibitor inconclusive, Marburg entry inh inconclusive
c1cc(CN2CCCCC2)cc(OCCCNc2nc3ccccc3s2)c1	LASV entry inh 16µM, HCV inhibitor inconclusive, Marburg entry inh 12µM
O=C(CCl)Nc1ccccc1Sc1ccccc1	LASV entry inh inconclusive, FMDV antiviral inconclusive, Marburg entry inh inconclusive
